Screening results deposited in PubChem by several laboratories.
Most compounds without a hit are left out; they make up all but 3.5% or so of the library.
UGM FP inh = blocks M. tuberculosis UGM enzyme; P9WIQ1; purified UGM, fluorescence polarization probe displacement; inhibition, % at 10 µM; 0.06% of 320,000 active; in the data active means inhibition above about 10%, passing the limit was not always enough
Target sequence (P9WIQ1 whole entry, looked up): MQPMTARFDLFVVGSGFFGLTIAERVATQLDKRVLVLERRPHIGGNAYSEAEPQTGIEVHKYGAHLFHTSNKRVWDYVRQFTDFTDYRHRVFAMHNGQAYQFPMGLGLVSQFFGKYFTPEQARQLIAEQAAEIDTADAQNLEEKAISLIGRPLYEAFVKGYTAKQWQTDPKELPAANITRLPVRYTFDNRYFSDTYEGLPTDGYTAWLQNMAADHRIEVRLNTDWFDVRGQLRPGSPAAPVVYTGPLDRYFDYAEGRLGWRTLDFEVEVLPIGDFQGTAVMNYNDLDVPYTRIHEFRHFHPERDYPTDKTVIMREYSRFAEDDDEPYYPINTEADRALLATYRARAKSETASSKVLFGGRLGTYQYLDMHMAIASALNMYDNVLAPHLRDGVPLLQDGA
Rv3671c inh = inhibits the M. tuberculosis serine protease Rv3671c. P9WHR9. inhibition, % at 5.96 µM. 0.048% of 320,000 active; in the data active means inhibition above about 38%;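 further: extracellular domain of Rv3671c used as enzyme; 0% = enzyme with DMSO and 100% = no enzyme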
Mtb bLac sens = beta-lactam sensitization of Mtb H37Rv | AID 434955 | 0.27% of 330,000 active | inhibition, % at 25 µM | M. tuberculosis H37Rv growth with meropenem, percent inhibition; call rule not given here;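 further: growth measured after seven days incubation then overnight dye step; 0% = bacteria only wells and 100% = bacteria with antibiotic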
FBA Mtb inh = Mtb fructose-bisphosphate aldolase inhibition; inhibition, % at 1 µM; 2.3% of 360,000 active; AID 588726; purified M. tuberculosis FBA, fluorescence read-out; P9WQA3; in the data active means inhibition above about 27%;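 further: 0% = vehicle and 100% = reference inhibitor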
GDH-TPI counter = counter-screen for M. tuberculosis FBA inhibitors: GDH-TPI coupled enzymes; GDH-TPI coupled enzyme counterscreen, NADH absorbance; inhibition, % at 4.8 µM; 1.2% of 360,000 active; in the data active means inhibition above about 30%;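 further: 0% = DMSO wells and 100% = wells lacking the enzyme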
Numbers without * were called inactive; x = not tested or not shown; + = active, no number.

SMILES	UGM FP inh	Rv3671c inh	Mtb bLac sens	FBA Mtb inh	GDH-TPI counter
COc1ccc(C(=O)C2CCCN(C(=O)c3ccc4nccnc4c3)C2)c(C)c1 (configuration not stated)	0	-7	-6	2	6
Brc1ccc(CN2CCCCCC2)cc1	-2	1	44	2	7
CC1=CC(c2ccc(Cl)cc2)n2nc(N3C(=O)CCC3=O)nc2N1 (configuration not stated)	5	5	-3	167*	16
Cc1cccc(NC(=O)CSCC(=O)NCc2cccc(C(F)(F)F)c2)c1	0	-5	-7	0	-12
CN(C)CCCN(C(=O)/C=C/c1cccs1)c1nc2ccc(F)cc2s1	-1	4	x	-2	48*
CC(NCc1ccc(S(N)(=O)=O)cc1)C(=O)Nc1cccc(Cl)c1 (configuration not stated)	-1	1	-7	2	2
CNC(=S)N/N=C/c1ccc(-c2cccc(C(=O)O)c2)o1	2	8	-10	7	85*
COc1ccccc1NC(=O)N1C2CCCC1CC(NC(=O)c1ccccc1)C2 (configuration not stated)	-4	11	-2	6	-4
CCc1nn2cc(-c3ccccc3)nc2s1	1	8	2	-4	4
CC1CCCCN1Cc1ccc(-c2nnn(CC(=O)NC3CCCCC3)n2)cc1 (configuration not stated)	0	-5	0	-10	62*
Cc1cc(/C=C(/C#N)C(=O)O)c(C)n1CCC(C)C	2	-11	3	-1	25
Nc1cc(C(F)(F)F)ccc1C(=O)O	-2	12	-5	76*	9
COc1cc(CCC(=O)OCC(=O)Nc2ccc(F)c(F)c2F)cc(OC)c1OC	0	2	1	1	-8
CCN(CC(=O)NCc1ccc(Cl)cc1)C(=O)CSc1ccc(Br)cc1	-8	-9	-6	1	-1
CCC(=O)Nc1ccc(NC(=S)NC(=O)/C=C/c2ccco2)cc1	0	4	6	-3	48*
COc1ccc(OC)c(/C=N/NC(=O)c2cc3c(OC)c(OC)ccc3[nH]2)c1	0	14	1	1	35*
Cn1c(=O)c2cc(NC(=S)NCc3ccccc3F)ccc2n1Cc1ccccc1	x	x	x	18	10
C(=N\Nc1nc2ccccc2[nH]1)/c1ccc2ncccc2c1	0	4	-7	2	33*
Cc1cccc(-n2c(=O)c(C#N)cc3c(=O)n4ccccc4nc32)c1	-2	11	5	+	5
CCCCc1cc(=O)oc2cc(C)cc(OCC(=O)N3CCC(C(=O)O)CC3)c12	0	8	-6	124*	18
CSc1ccc(/C=N/n2c(C)nnc2C)cc1	-1	1	0	1	16
CCc1ccc(/C=N/Nc2ncnc3nc[nH]c23)cc1	4	-4	-6	3	71*
O=C(Cc1cccs1)N/N=C/c1ccccc1	-1	-4	-6	1	6
O=C1CCC(=O)c2oc3ccccc3c2N1	0	8	-5	0	31*
CCCc1cc(=O)oc2cc(C)cc(OCC(=O)NC(Cc3c[nH]c4ccc(O)cc34)C(=O)O)c12 (configuration not stated)	5	1	-2	19	0
SMILES	UGM FP inh	Rv3671c inh	Mtb bLac sens	FBA Mtb inh	GDH-TPI counter
COCCn1c(-c2ccco2)nc2nc3ccccc3nc21	-1	1	-5	+	37*
O=C(NC1CCCCC1)N(Cc1cc2cc3c(cc2[nH]c1=O)OCCO3)C1CCCCC1	-2	10	42	8	35*
CSc1ccccc1-c1cnc2cccnn12	x	x	x	4	8
Cc1c(/C=N/NC(=O)C(NC(=O)c2ccc3c(c2)OCO3)C(C)C)c2ccccc2n1C (configuration not stated)	1	-2	1	2	38*
CC(C)n1c(=S)[nH]c2ccccc2c1=O	-1	-7	25	-1	0
Cc1cccc(N=Cc2c(O)n(C)c(=O)n(C)c2=O)c1	-2	1	-3	-2	36*
COc1cc(/C=N\Nc2nc3ccccc3o2)cc(OC)c1OC	1	-4	12	5	34*
Cc1ccc(OCC(=O)N/N=C/C=C/c2ccco2)c(Br)c1	x	x	x	2	34*
CN(C)N=Nc1nc2c([nH]1)c(=O)n(C)c(=O)n2C	-6	8	-2	-1	19
